Screening results deposited in PubChem by several laboratories.
Hits are enriched below; roughly 2.8% of the tested compounds scored in any of these assays.
SENP7 inh: blocks the human protease SENP7. recombinant SENP7, Z-RLRGG-aminoluciferin luminescence, 40 min. inhibition, % at 5 µM. 330,000 tested, 1.5% active. Q9BQF6;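 active = inhibition above about 50% at the single test dose, limit read from the data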
Target sequence (Q9BQF6 706-1050 limits assumed): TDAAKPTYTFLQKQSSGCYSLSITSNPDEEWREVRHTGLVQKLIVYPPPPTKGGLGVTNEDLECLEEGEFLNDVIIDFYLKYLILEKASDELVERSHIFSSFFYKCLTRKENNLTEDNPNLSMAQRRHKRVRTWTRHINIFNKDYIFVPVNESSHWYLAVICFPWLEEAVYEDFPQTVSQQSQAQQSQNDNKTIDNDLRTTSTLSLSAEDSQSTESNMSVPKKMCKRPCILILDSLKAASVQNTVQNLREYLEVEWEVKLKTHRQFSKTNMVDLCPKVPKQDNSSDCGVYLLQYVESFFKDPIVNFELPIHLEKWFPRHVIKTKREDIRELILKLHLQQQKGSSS
SENP8 block-1: inhibitors of human SENP8 protease; 360,000 tested, 0.64% active; Q96LD8; recombinant SENP8, Nedd8 substrate fluorescence; inhibition, % at 20 µM; in the data active = inhibition mostly above about 40%, no sharp cut-off; inactive = mostly below about 27%
HSP90 refold inh: inhibitors of HSP90 luciferase refolding in rabbit reticulocyte lysate; 290,000 tested, 0.91% active; AID 1789; inhibition, % at 5.6 µM; luciferase refolding luminescence, 3 h;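 active = inhibition above the screen-wide mean plus 3 SD, computed separately per campaign, cut at about 16% in these data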;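 also: inhibitors lower the luminescence because luciferase stays unfolded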
SENP6 block: blocks the human protease SENP6 | Q9GZR1 | Recombinant SENP6 catalytic domain, aminoluciferin luminescence | inhibition, % at 10 µM | 330,000 tested, 1.8% active;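 active = inhibition above about 50% at the single tested dose, limit read from the data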
SENP8 block-2: SENP8 protease inhibition; 330,000 tested, 1.2% active; AID 2540; purified SENP8, Z-RLRGG-aminoluciferin cleavage, luminescence; inhibition, % at 10 µM; Q96LD8; in the data active = inhibition above about 50%
SENP8 confirm: human SENP8 inhibition, confirmed | shares compounds with SENP7 inh | inhibition, % at 12.5 µM | Recombinant SENP8, Z-RLRGG-aminoluciferin luminescence, 60 min | AID 488912 | 6,200 tested, 40% active;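 active = mean inhibition across replicates above about 50%, limit read from the data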
SENP6 confirm: confirmation of human SENP6 protease inhibitors; shares compounds with SENP7 inh; recombinant SENP6, Z-RLRGG-aminoluciferin luminescence; inhibition, % at 12.5 µM; 6,200 tested, 58% active
SENP7 confirm: confirmation of human SENP7 protease inhibitors. shares compounds with SENP7 inh. recombinant SENP7, Z-RLRGG-aminoluciferin luminescence, 40 min. inhibition, % at 12.5 µM. 6,200 tested, 69% active. AID 488917
Casp3 select: selectivity test for SENP inhibitors: human caspase-3 inhibition. purified caspase-3, Z-DEVD-aminoluciferin luminescence, 60 min. shares compounds with SENP7 inh. 6,200 tested, 60% active. inhibition, % at 12.5 µM;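 active = mean inhibition above about 50%, limit read from the data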
Target sequence (P42574 28-227 limits assumed): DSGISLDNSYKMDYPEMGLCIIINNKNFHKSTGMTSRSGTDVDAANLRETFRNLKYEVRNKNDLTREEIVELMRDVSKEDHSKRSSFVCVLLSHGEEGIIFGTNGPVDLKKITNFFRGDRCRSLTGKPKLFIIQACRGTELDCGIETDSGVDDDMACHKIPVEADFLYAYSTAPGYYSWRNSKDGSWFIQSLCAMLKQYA
SENP luc ctr: counter-screen for SENP inhibitors: luminescence interference; inhibition, % at 12.5 µM; Pre-incubated SENP8/Z-RLRGG-aminoluciferin, luciferase luminescence interference; shares compounds with SENP7 inh; AID 488919; 6,200 tested, 39% active;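 active = mean inhibition above about 50% when retested at one dose, limit read from the data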
Of the large screens only hits and unclear results are named; the others gave an inactive call (follow-up assays come after a bar, where shown).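 The calls were made as follows, unless noted: active = mean inhibition above about 50% in the one-dose retest (limit read from the data); inactive = the rest.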

COc1ccc2oc(-c3ccco3)cc(=O)c2c1	SENP7 inh 80, SENP6 block 81, SENP8 block-2 61 | SENP8 confirm inactive | SENP6 confirm inactive | SENP7 confirm inactive | Casp3 select 55 | SENP luc ctr inactive
O=C(Nc1cccc2ccccc12)N1CC=CCC1	SENP6 block 65 | SENP8 confirm inactive | SENP6 confirm inactive | SENP7 confirm inactive | Casp3 select inactive | SENP luc ctr inactive
CCCCOc1ccc(C(=O)Nc2ccncc2)cc1	SENP6 block 57.0 | SENP8 confirm inactive | SENP6 confirm inactive | SENP7 confirm 77.0 | Casp3 select 52.2 | SENP luc ctr inactive
CC(=O)Nc1ccc(-c2cc(N)n(-c3ccccc3)n2)cc1	SENP7 inh 58, SENP6 block 55 | SENP8 confirm inactive | SENP6 confirm inactive | SENP7 confirm 78 | Casp3 select 80 | SENP luc ctr 62
CN1c2cccc3cccc(c23)N(C)C1(C)C	SENP6 block 72 | SENP8 confirm inactive | SENP6 confirm inactive | SENP7 confirm inactive | Casp3 select inactive | SENP luc ctr inactive
O=C(O)CCCc1ccc2c(c1)CCc1ccccc1-2	SENP6 block 50 (no result: HSP90 refold inh) | SENP8 confirm 77 | SENP6 confirm 76 | SENP7 confirm 88 | Casp3 select 68 | SENP luc ctr 81
O=C(CSc1ccccc1)NC1CCCCCCC1	none
CC(=O)Nc1ccc2nc(C3CC3)n(Cc3ccc(Cl)cc3)c(=O)c2c1	none
O=C(CCCN1C(=O)c2ccccc2C1=O)Nc1ccccc1	none
CCN(CC)S(=O)(=O)c1ccc(N2CCN(c3ccccc3OC)CC2)c(N)c1	none
O=C(COC(=O)c1c(Cl)cccc1Cl)Nc1cc(Cl)ccc1Oc1ccccc1	none
CN(C)c1nc(OCCNC(=O)Nc2ccccc2)nc(N2CCCCC2)n1	none
CCCCNc1c(-c2ccc(SC3CCCCC3)cc2)nc2ccccn12	SENP6 block 83, SENP8 block-2 63 (no result: HSP90 refold inh) | SENP8 confirm inactive | SENP6 confirm inactive | SENP7 confirm inactive | Casp3 select inactive | SENP luc ctr inactive
c1cc2c3c(cccc3c1)C(N1CCOCC1)=N2	SENP6 block 76 | SENP8 confirm inactive | SENP6 confirm inactive | SENP7 confirm inactive | Casp3 select inactive | SENP luc ctr inactive
COc1ccc(C(=O)O/N=C(\N)c2ccc(OC)c(OC)c2)cc1	SENP7 inh 81.3, SENP6 block 64.0 | SENP8 confirm inactive | SENP6 confirm inactive | SENP7 confirm 61.2 | Casp3 select inactive | SENP luc ctr inactive
O=C(COc1ccc2ccccc2c1)Nc1ccccc1C(=O)O	SENP6 block 55 | SENP8 confirm 54 | SENP6 confirm 51 | SENP7 confirm inactive | Casp3 select inactive | SENP luc ctr inactive
COc1ccc(NCC(=O)Nc2cc(S(=O)(=O)N3CCOCC3)ccc2N2CCOCC2)c(OC)c1	none
COc1ccc(C(=O)COC(=O)c2ccco2)cc1	SENP7 inh 55, SENP6 block 72, SENP8 block-2 50 | SENP8 confirm 62 | SENP6 confirm 62 | SENP7 confirm 86 | Casp3 select 85 | SENP luc ctr 71
Cc1c(/C(O)=C2\C(=O)C(=O)N(CCN(C)C)C2c2cccnc2)cnn1-c1ccccc1 (stereo not given)	none
O=C1NC(=S)S/C1=C\c1coc2ccc(O)cc2c1=O	SENP6 block 80.8, SENP8 block-2 60.5 | SENP8 confirm inactive | SENP6 confirm 69.3 | SENP7 confirm inactive | Casp3 select inactive | SENP luc ctr 74.1
COc1ccc(C(=O)Oc2ccc3c(c2)OCO3)cc1OC	SENP7 inh 60, SENP6 block 58 | SENP8 confirm inactive | SENP6 confirm inactive | SENP7 confirm 80 | Casp3 select 66 | SENP luc ctr 61
O=C(CCCN1C(=O)/C(=C/c2cccs2)SC1=S)Nc1cc([N+](=O)[O-])ccc1O	none
O=C(NCCCNCCCNC(=O)c1ccc(/C=N/O)nc1)c1ccc(/C=N/O)nc1	none
C=CCn1c(N)c(C(=O)Nc2ccccc2)c2nc3ccccc3nc21	SENP6 block 64, SENP8 block-2 52 | SENP8 confirm inactive | SENP6 confirm inactive | SENP7 confirm inactive | Casp3 select inactive | SENP luc ctr inactive
Cc1cc(N2CCN(C(=O)c3ccco3)CC2)c2ccccc2n1	none
O=c1[nH]c(/C=C/c2ccccc2Cl)nc2ccccc12	SENP7 inh 94.0, SENP6 block 76.7, SENP8 block-2 76.4 | SENP8 confirm inactive | SENP6 confirm inactive | SENP7 confirm 60.5 | Casp3 select inactive | SENP luc ctr inactive
Cc1ccc2oc(-c3ccc(NC(=O)c4cccnc4)cc3)nc2c1	none
CC1CN(C(=O)CN2C(=O)NC3(CCCC3)C2=O)C(=Nc2cccc(S(=O)(=O)N(C)C)c2)S1 (stereo not given)	none (no result: HSP90 refold inh)
O=C(O)c1ccc(-c2cccc([N+](=O)[O-])c2)o1	none
CCc1ccc2oc(C(=O)Nc3cccnc3)c(C)c2c1	SENP7 inh 69.0, SENP6 block 63.7 | SENP8 confirm inactive | SENP6 confirm 67.3 | SENP7 confirm 91.6 | Casp3 select 55.1 | SENP luc ctr inactive
Clc1cccc(-c2ccc(-c3nc4ccccn4c3NCc3ccccc3)cc2)c1	SENP7 inh 53.4, SENP8 block-2 64.8 (no result: HSP90 refold inh) | SENP8 confirm inactive | SENP6 confirm inactive | SENP7 confirm 71.1 | Casp3 select inactive | SENP luc ctr inactive
Cc1ccc(NC(=O)c2ccoc2C)cc1C	SENP7 inh 97, SENP6 block 92, SENP8 block-2 92 | SENP8 confirm inactive | SENP6 confirm 94 | SENP7 confirm 101 | Casp3 select 96 | SENP luc ctr 93
O=C(CN1CCCC1)NC1C2CC3CC(C2)CC1C3 (stereo not given)	none
COc1ccc2oc(-c3ccncc3)cc(=O)c2c1	none (no result: SENP7 inh, HSP90 refold inh, SENP6 block, SENP8 block-2)
Cc1c(Cc2ccccc2)c(=O)n2c([nH]c3ccccc32)c1C#N	SENP6 block 52 | SENP8 confirm inactive | SENP6 confirm inactive | SENP7 confirm inactive | Casp3 select inactive | SENP luc ctr inactive
